We go through 21 compounds from PubChem BioAssay AID743312 (Broad Institute, 2014).

Measured potencies and affinities stand elsewhere. Values without a mark were called inactive. Active and inactive are the calls of the source. No rule for the calls is given here.

The nature of this test: A549 cell cytotoxicity, dose response, cytotoxicity control, plate reader, dry powder, set 6 (AID 743312). The conditions noted are these: series mostly up to 26 µM; activity change, negative = cytotoxicity: at the top concentration.
`FC(F)(F)c1cccc(OCCn2cnc3ccccc32)c1`: the “activity change, negative = cytotoxicity” value was 21.4%.
The same measure, in the same setting: the value for `CS(=O)(=O)c1ccc(OCCn2cnc3ccccc32)cc1` was 47.3%.
On the same count and under the same terms, the value for `CCCc1nc2ccccc2n1CCOc1ccccc1` was -24.4%; that for `COc1cc(C)ccc1OCCn1cnc2ccccc21` was -1.25%; that for `CCCCc1nc2ccccc2n1CCOc1ccccc1` was 14.4%.
Regarding `COc1cccc(OCCn2cnc3ccccc32)c1`, the “activity change, negative = cytotoxicity” value is -10.1%.
Same read-out and setting: under `CSc1nc2ccccc2n1CCOc1ccc(C)cc1` stands 31.9%; under `COc1ccc(OCCn2cnc3ccccc32)cc1`, -23.8%.
Still for that read-out and setting: under `CC(C)Oc1ccc(OCCn2cnc3ccccc32)cc1` stands -7.64%; under `Cc1cc2ncn(CCOc3ccccc3)c2cc1C`, -2.58%.
Same read-out and setting: under `CSc1nc2ccccc2n1CCOc1ccccc1` stands -2.73%.
`Cc1cccc(OCCn2cnc3ccccc32)c1`: the “activity change, negative = cytotoxicity” value is 28.1%.
Still for that read-out and setting: under `COc1ccccc1OCCn1c(=S)[nH]c2ccccc21` stands 22.9%.
Take `c1ccc(COc2ccc(OCCn3cnc4ccccc43)cc2)cc1`: the “activity change, negative = cytotoxicity” value was -10.8%.
On the same count and under the same terms, the value for `CC(C)Oc1ccc(OCCn2c(=S)[nH]c3ccccc32)cc1` was -2.95%.
On the same count and under the same terms, under `Fc1cccc2c1[nH]c(=S)n2CCOc1ccccc1` stands -11.3%; under `Cc1cccc(OCCn2c(=S)[nH]c3ccccc32)c1`, -37.9%; under `CC(C)(C)c1ccc(OCCn2cnc3ccccc32)c(Cl)c1`, -14.9%.
Consider `Cc1cccc(OCCn2c(=S)[nH]c3c(F)cccc32)c1`, for which the call was inactive.
On to `Clc1ccccc1OCCn1cnc2ccccc21`, for which the “activity change, negative = cytotoxicity” value was 16%.
As to `Clc1ccc(OCCn2cnc3ccccc32)cc1`, the “activity change, negative = cytotoxicity” value is -13.9%.
